The values that follow come from PubChem BioAssay (NCI).

This is part of a sample that, as a whole, favours compounds with a hit. Of some 83,000 tested, about 20% had one in any assay.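 Results are percent growth after 48 hours of single-concentration exposure. 100 means growth as in untreated cells, lower positive values show inhibition; negative values down to -100 show cell death.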 Values without a mark were called inactive. Calls of active or inactive are those of the source. The calls were made as follows: active = growth percent below 10; inactive = the rest.

Some test systems named below: NCI-H23 lung; NCI-H226 lung; NCI-H322M lung; HOP-62 NSCLC; NCI-H460 lung; HOP-92 NSCLC; NCI-H522 lung; A549/ATCC NSCLC; 786-0 renal; COLO 205 colon.
Holding throughout (assay): NCI-60 one-dose screen, 48 h (100 = growth as untreated, 0 = no growth, -100 = all killed)
Common to all, as to conditions: 10 µM unless noted

Regarding `Cc1ccc(-c2cnc3sc(C(=O)NCCc4ccccc4)c(C)n23)cc1`, the growth in the assay with NCI-H23 lung is 95.4%; in the assay with NCI-H226 lung, 78.6%; in the assay on NCI-H322M lung it was 91.6%; in the assay with HOP-62 NSCLC it was 89.1%; with NCI-H460 lung it was 102%; in the assay on HOP-92 NSCLC it was 91.1%. The growth with NCI-H522 lung is 91.7%; in the assay on A549/ATCC NSCLC it was 109%; in the assay with 786-0 renal, 97.7%; in the assay on COLO 205 colon, 116%.
For `O=C1CCC/C=C\C[C@H]2C=CC(=O)/C2=C/C[C@H](CCc2cccc(C(F)(F)F)c2)O1`, the growth in the assay on NCI-H23 lung was -22% (active); in the assay with NCI-H226 lung it was -36.2% (active); in the assay on NCI-H322M lung, -44.6% (active); with HOP-62 NSCLC it was -73.7% (active); with NCI-H460 lung, -24.6% (active); in the assay on HOP-92 NSCLC it was -46.5% (active). For the same compound, the growth with NCI-H522 lung is -88.7% (active); in the assay with A549/ATCC NSCLC it was 0.826% (active); with 786-0 renal it was -79.2% (active); with COLO 205 colon, -84.8% (active).
For the compound `COC(=O)Nc1ccc(-c2nc(-c3cccc(OC)c3)c(-c3ccnc(Br)c3)[nH]2)cc1`, the growth was 67.7% in the assay on NCI-H23 lung; 59.1% with NCI-H226 lung; 62.2% in the assay on NCI-H322M lung; 59.4% in the assay with HOP-62 NSCLC; 61.2% in the assay with NCI-H460 lung; 62.8% in the assay with HOP-92 NSCLC. Moreover, the growth was 57.9% in the assay on NCI-H522 lung, 54.4% in the assay on A549/ATCC NSCLC, 37.4% in the assay with 786-0 renal and 79.7% with COLO 205 colon.
For the compound `C#Cc1cccc(NC(=O)Nc2ccccc2NC(=O)CCl)c1`, the growth in the assay with NCI-H23 lung is -52.2% [8.25 µM] (active); with NCI-H226 lung it was -56.2% [8.25 µM] (active); in the assay on NCI-H322M lung, 91% [8.25 µM]; with HOP-62 NSCLC, -34.8% [8.25 µM] (active); in the assay with NCI-H460 lung, -24.4% [8.25 µM] (active); with HOP-92 NSCLC, -30.6% [8.25 µM] (active). Also, the growth with NCI-H522 lung is -58.6% [8.25 µM] (active); with A549/ATCC NSCLC, 10% [8.25 µM]; in the assay with 786-0 renal, -63.2% [8.25 µM] (active); in the assay with COLO 205 colon it was -49.3% [8.25 µM] (active).
On to `Nc1nc(-c2cccc3ccccc23)cc2ccccc12`, for which the growth in the assay with NCI-H23 lung is 11.1%; with NCI-H226 lung it was -7.36% (active); in the assay with NCI-H322M lung, 46.5%; in the assay with HOP-62 NSCLC it was 13.7%; in the assay on NCI-H460 lung it was 0.0786% (active); with HOP-92 NSCLC, 19%. Further, the growth in the assay on NCI-H522 lung is -34.3% (active); in the assay with A549/ATCC NSCLC it was 28.7%; in the assay with 786-0 renal, 20.9%; with COLO 205 colon, -18.4% (active).
In the case of `COc1cc(C(=O)/C=C/c2c(Cl)nc3sccn23)cc(OC)c1OC`, the growth in the assay with NCI-H23 lung was 91.8%; with NCI-H226 lung, 92%; in the assay with NCI-H322M lung it was 77.3%; in the assay on HOP-62 NSCLC, 83.3%; with NCI-H460 lung, 87.1%; with HOP-92 NSCLC it was 57.3%. For the same compound, the growth is 61.8% in the assay with NCI-H522 lung, 83% in the assay with A549/ATCC NSCLC, 91.6% in the assay with 786-0 renal and 104% in the assay with COLO 205 colon.
On to `CC(=O)Oc1ccccc1C(=O)N=C1[Se]CCCN1C(=O)c1ccccc1OC(C)=O`, for which the growth with NCI-H23 lung was 6.41% (active); in the assay on NCI-H226 lung it was -19.1% (active); in the assay on NCI-H322M lung, -5.61% (active); with HOP-62 NSCLC, 17.7%; with NCI-H460 lung, 5.16% (active); with HOP-92 NSCLC, -10.3% (active). Besides, the growth is 73.3% in the assay on NCI-H522 lung, 77.9% in the assay with A549/ATCC NSCLC, 95.9% in the assay with 786-0 renal and 114% in the assay on COLO 205 colon.
As for `COc1ccc(C2C(N)=NNC2c2cccc(O)c2)cc1` (stereo not given), the growth was 90.2% in the assay on NCI-H23 lung; 84% with NCI-H226 lung; 90.6% in the assay with NCI-H322M lung; 90.2% in the assay with HOP-62 NSCLC; 115% in the assay with NCI-H460 lung; 88.3% in the assay on HOP-92 NSCLC. Besides, the growth with NCI-H522 lung was 89.2%; in the assay on A549/ATCC NSCLC, 99.8%; in the assay on 786-0 renal it was 108%; with COLO 205 colon it was 125%.
Turning to `COc1cc(/C=C2\C(=O)Nc3ccc(Br)cc32)cc(OC)c1OC`, the growth with NCI-H23 lung is 63.5%; in the assay with NCI-H226 lung it was 77.1%; with NCI-H322M lung, 76.1%; in the assay on HOP-62 NSCLC it was 85.2%; in the assay with NCI-H460 lung, 73.3%; with HOP-92 NSCLC it was 48.2%. The growth in the assay with NCI-H522 lung is 47%; in the assay with A549/ATCC NSCLC, -4.21% (active); in the assay with 786-0 renal it was 84.9%; in the assay on COLO 205 colon, 70.8%.
With `COc1cc(Nc2cn[nH]c2-c2ccc(Cl)cc2)cc(OC)c1OC`, the growth in the assay on NCI-H23 lung is 6.84% (active); with NCI-H226 lung, 65.2%; in the assay on NCI-H322M lung, 79.7%; in the assay with HOP-62 NSCLC, 36.7%; in the assay on NCI-H460 lung, 33.2%; in the assay with HOP-92 NSCLC it was 50.7%. Besides, the growth in the assay with NCI-H522 lung is 21.7%; in the assay on A549/ATCC NSCLC, 51%; in the assay on 786-0 renal it was 53.5%; in the assay with COLO 205 colon, 37.6%.
For the compound `Fc1cc(-c2nnc3sc(-c4ccc(Cl)cc4Cl)nn23)c(Cl)cc1Cl`, the growth in the assay with NCI-H23 lung is 83%; with NCI-H226 lung, 97.6%; in the assay with NCI-H322M lung, 89.7%; in the assay on HOP-62 NSCLC, 97.9%; with NCI-H460 lung, 57.6%; with HOP-92 NSCLC, 81.5%. Further, the growth with NCI-H522 lung was 86.6%; with A549/ATCC NSCLC it was 66.3%; in the assay on 786-0 renal it was 59.6%; in the assay with COLO 205 colon, 72.3%.
Take `COc1ccc(-c2[nH]c3ccc(OC)cc3c2/C=C(\C#N)S(=O)(=O)c2ccccc2)cc1`: the growth was 24.9% in the assay with NCI-H23 lung; 72.3% with NCI-H226 lung; 53.5% with NCI-H322M lung; 69.1% in the assay with HOP-62 NSCLC; 4.64% (active) in the assay on NCI-H460 lung; 29.2% in the assay with HOP-92 NSCLC. The growth in the assay on NCI-H522 lung was 34.5%; in the assay with A549/ATCC NSCLC, 23.5%; in the assay on 786-0 renal, 27.8%; with COLO 205 colon, -43.4% (active).
Take `CCCCNC(=O)Oc1ccc(/C(=C(\C)c2ccc(Cl)cc2)c2ccc(OCCN3CCCCC3)cc2)cc1`: the growth is 78.8% in the assay with NCI-H23 lung; 99.1% in the assay with NCI-H226 lung; 94.8% in the assay with NCI-H322M lung; 78.6% in the assay with HOP-62 NSCLC; 85.9% with NCI-H460 lung; 64.5% in the assay on HOP-92 NSCLC. Further, the growth with NCI-H522 lung is 85.2%; in the assay with A549/ATCC NSCLC it was 63.8%; with 786-0 renal, 63.2%; in the assay with COLO 205 colon, 69.2%.
